Our source for the Potency and activity change, negative = inhibition values is PubChem BioAssay (NCATS).

Inconclusive results are not listed. Where a call stands in place of a potency, no number is given. Calls of active or inactive are those of the source. Calls come from the whole dose curve.

Experiment [1] is described as follows: Confirmatory qHTS to identify inhibitors of SARS-CoV-2 cell entry (AID 1645844). Note: nearly all actives have a fitted effect of over 45% in size. The gist of the method: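 HEK293-ACE2, overnight seeding; cpd 1 h, 37C/5% CO2; + SARS-CoV-2-S MLV PP (Wuhan-Hu-1, ΔC19); 48 h; Bright-Glo luminescence. Data normalised to S PP and bald PP wells.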
For orientation: qHTS replaces the single test concentration by a dilution series.

Experiment [2] in a line: Primary qHTS to identify inhibitors of SARS-CoV-2 cell entry (AID 1645846). Note: nearly all actives have a fitted effect of over 45% in size. Particulars: SARS-CoV-2 pseudovirus cell entry assay, luminescence; activity change, negative = inhibition: at 57.1 µM (top of the series) unless noted. Put shortly:
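Luminescence readout (Bright-Glo luciferase) 48 h after pseudoparticle addition. HEK293-ACE2 cells, 1500/well; compound pre-incubation 1 h; Normalized to spike PP and bald PP.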

Experiment [3] can be described thus: VSVG counterscreen qHTS to identify inhibitors of SARS-CoV-2 cell entry (AID 1645847). Note: nearly all actives have a fitted effect of over 65% in size. The gist of the method: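 HEK293-ACE2 cells (Expi293F stably expressing human ACE2) were pretreated with compound for 1 h at 37 °C, then infected with MLV-based VSV-G pseudotyped particles for 48 h. Luciferase luminescence was normalized to VSV-G PP and bald PP wells.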
(In general: The purpose of a counterscreen is to sort out artefacts and off-target activity.)

Experiment [4] in a line: S16 Schwann cell PMP22 intronic element beta-lactamase assay (AID 624044). Note: nearly all actives have a fitted effect of over 15% in size. Particulars: S16 rat Schwann cells, PMP22 element beta-lactamase FRET, 24 h; ratio activity, negative = inhibition: at 38.3 µM (top of the series) unless noted. Put shortly: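 Beta-lactamase reporter under a PMP22 intronic regulatory element in stable S16 rat Schwann cells; 24 h compound exposure. 460 nm blue signal normalized between DMSO (0%) and potassium clavulanate, with 535 nm FRET tracking viability; curves classed by r2 and response.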

Experiment [5] can be described thus: Cytotoxicity counterscreen for inhibitors of SARS-CoV-2 cell entry (AID 1645845). Note: nearly all actives have a fitted effect of over 50% in size. The settings on record: outcome: dose series up to 57.1 µM unless noted. Put shortly:
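Counterscreen run in the same HEK293-ACE2 line as the pseudotyped-particle entry assay, without particles. Viability after 48 h at 37 C was read as ATP luminescence, scaled between cell-containing and cell-free wells.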
Potency is the fitted concentration of half-maximal effect.

Consider `O=C(Nc1ccnc(NC(=O)C2CC2)c1)c1c(Cl)cccc1Cl`, for which the Potency in experiment [1] was 1.92 µM (active); in experiment [3], 2.71 µM (active). Moreover, the activity change, negative = inhibition in experiment [2] is -97%. As to `C[C@@]12C(=O)OC(=O)[C@]1(C)[C@H]1CC[C@@H]2O1`, the Potency is 3.37 µM (active) in experiment [4], 4.82 µM (active) in experiment [1], 8.91 µM (active) in experiment [2] and 3.04 µM (active) in experiment [3]. On to `CO[C@@H]1[C@@H](O)[C@H](O)[C@@H](n2c3c(Cl)cccc3c3c4c(c5c6cccc(Cl)c6[nH]c5c32)C(=O)NC4=O)O[C@H]1CO`, for which the Potency is 0.961 µM (active) in experiment [1], 1 µM (active) in experiment [2] and 0.857 µM (active) in experiment [3]. In the same order, the values of `CN(C)CCN1C(=O)c2cccc3cc(NC(N)=O)cc(c23)C1=O` are 9.61 µM (active), 7.08 µM (active) and 12.1 µM (active). For the compound `Cc1nnc(C[C@@H]2C=C(c3ccc(Cl)cc3)c3ccccc3-n3c(C)nnc32)o1`, the Potency result in experiment [1] was “inactive”. Moreover, in experiment [3], the Potency was 9.61 µM (active). Turning to `c1cc(Nc2cc(C3CC3)[nH]n2)nc(Nc2ccc3nc[nH]c3c2)n1`, the Potency is 0.192 µM (active) in experiment [1] and 0.242 µM (active) in experiment [3]. Besides, in experiment [2], the activity change, negative = inhibition was -94.9%. On to `C=CC(=O)N1CC[C@@H](Oc2nc(Nc3ccc(N4CCC(N5CCN(C)CC5)CC4)cc3)c(C(N)=O)nc2CC)C1`, for which the results for the Potency in experiment [1] and in experiment [3] were 2.35 µM (active) and 5.27 µM (active), respectively.

Turning to `O=C1NC(=O)[C@@H](c2c[nH]c3ccccc23)[C@H]1c1cn2c3c(cccc13)CCC2`, the values for the Potency in experiment [1] and in experiment [3] were 7.64 µM (active) and 1.52 µM (active), respectively. In the same order, the values of `COc1ccc(S(=O)(=O)N2CCc3cccc(-c4ccncc4)c32)cc1` are 0.961 µM (active) and 1.52 µM (active). In the same order, the values of `CNC(=O)c1cccc(-c2ccc3c(N4CCOC[C@@H]4C)nc(N4CCOC[C@@H]4C)nc3n2)c1` are 2.41 µM (active) and 2.71 µM (active). With `COc1cc(N2CCC(N)CC2)ccc1Nc1ncc(Cl)c(-c2c[nH]c3ccccc23)n1`, the Potency in experiment [5] was 31.6 µM (active). Same read-out and setting: the result for `CC(=O)Nc1ccc(C(=O)Nc2ccccc2N)cc1` reads 7.08 µM (active). Still for that read-out and setting: the result for `Cc1cc(OCc2nnc(SC3CCCC3)n2-c2cccnc2)ccc1-c1ccc(S(C)(=O)=O)cc1` reads “inactive”. Still for that read-out and setting: the result for `COc1cc2c(cc1OCCCN1CCCC1)N=C(N)C21CCC1` reads “inactive”; that for `COc1cc2c(cc1OC(C)C)[C@H](c1ccc(Cl)cc1)N(c1ccc(N(C)CC3CCC(N4CCN(C)C(=O)C4)CC3)cc1)C(=O)C2` (stereo partly drawn), “inactive”; that for `O=C(NOCCO)c1cc(CN2OCCCC2=O)c(F)c(F)c1Nc1ccc(I)cc1F`, “inactive”. As for `CN1CCN(CCCNc2ncc(Cl)c(-c3cc4c(C(=O)NC5CC5)cccc4s3)n2)CC1`, the Potency result in experiment [5] is “inactive”. Same read-out and setting: the result for `Cc1ccc(-c2nn(C(C)(C)CNC(=O)c3ccncc3)c3ncnc(N)c23)cc1` reads “inactive”.

Consider `CC(=O)N1c2ccc(-c3ccc(C(=O)O)cc3)cc2[C@H](Nc2ccc(Cl)cc2)C[C@@H]1C`, for which the Potency result in experiment [5] is “inactive”.

For `CCS(=O)(=O)N1CCN(c2ccc(Nc3ncc(C(N)=O)c(NC4CC4)n3)cc2)CC1`, the Potency in experiment [5] is 25.1 µM (active). The same measure, in the same setting: the result for `CN(C)N(C)C(=O)[C@@]1(Cc2ccccc2)CCCN(C(=O)[C@@H](Cc2c[nH]c3ccccc23)NC(=O)C(C)(C)N)C1` reads “inactive”; that for `CN1CCN(c2ccc(Nc3ncc4cc(C#N)c(=O)n(C5CCCC5)c4n3)cc2)CC1`, “inactive”; that for `O=C(O)c1ccc(O)c2ncccc12`, “inactive”. On the same count and under the same terms, in the case of `CC[C@H]1OC(=O)[C@H](C)C(=O)[C@H](C)[C@@H](O[C@H]2O[C@H](C)C[C@H](N(C)C)[C@H]2O)[C@](C)(OC)C[C@@H](C)C(=O)[C@H](C)[C@H]2N(CCCCn3cnc(-c4cccnc4)c3)C(=O)O[C@]12C` it was “inactive”. Same read-out and setting: in the case of `Cc1nnn(C)c1-c1cnc2c3ccc(C(C)(C)O)cc3n([C@H](c3ccccc3)C3CCOCC3)c2c1` it was “inactive”. Turning to `Cc1cc(C)cc(Oc2ccc(CNC(=O)[C@H](C)N)cc2C)c1`, the Potency result in experiment [5] was “inactive”. Same read-out and setting: in the case of `CN(Cc1ccccc1)C(=O)c1ccc(S(=O)(=O)Nc2ccccc2)cc1` it was “inactive”; in that of `O=C(C[C@@H]1C/C=C\CCC(=O)O[C@H](c2ccccc2)CNC1=O)NCc1ccc(Cl)cc1`, “inactive”; in that of `CSC[C@H]1CN(Cc2c[nH]c3c(N)ncnc23)C[C@@H]1O`, “inactive”. The same measure, in the same setting: the result for `O=c1[nH]nc2c3c(cccc13)NC(CN1Cc3ccccc3C1)=N2` reads “inactive”; that for `O=C(Nc1cccc(C(F)(F)F)c1)c1cccc2cc(Oc3cc(CO)ncn3)ccc12`, “inactive”; that for `CC#CC(=O)N1CCC[C@H]1c1nc(-c2ccc(C(=O)Nc3ccccn3)cc2)c2c(N)nccn12`, “inactive”.

With `CCCCCCCCCCCCCCCCOCCCOP(=O)(O)COC(CO)Cn1ccc(N)nc1=O` (stereo not drawn), the Potency entry in experiment [5] was “inactive”. Same read-out and setting: in the case of `O=C(Cc1cccc(OC(F)(F)F)c1)Nc1ccc(CCCCc2nnc(NC(=O)Cc3ccccn3)s2)nn1` it was “inactive”; in that of `CCNC(=O)Nc1ccc(Oc2ncnc(N)c2/C=N/OC)cc1Cl`, “inactive”. On the same count and under the same terms, in the case of `CN(C)Cc1cccc(N=C(c2ccccc2)c2c(O)[nH]c3cc(C(N)=O)ccc23)c1` it was “inactive”; in that of `N#Cc1ccnc(N2C(=O)CC[C@H]2C(=O)N(c2cncc(F)c2)[C@H](C(=O)NC2CC(F)(F)C2)c2ccccc2Cl)c1`, “inactive”; in that of `CNC(=O)[C@@H](NC(=O)[C@H](CC(C)C)[C@H](O)C(=O)NO)C(C)(C)C`, “inactive”. Still for that read-out and setting: the result for `CC[C@@H]1[C@H](F)C(=O)N[C@@H]1COc1nccc2cc(C(N)=O)c(OC)cc12` reads “inactive”. In the case of `Nc1nc2cc(-c3ccc4ncc(C(=O)N5CCOCC5)n4c3)ccc2o1`, the Potency result in experiment [5] was “inactive”.

On to `Cn1cc(/C=C/C(=O)c2cccc(F)c2)cc1/C=C/C(=O)NO`, for which the Potency entry in experiment [5] was “inactive”. For `Cc1cc(N2CCOCC2)ccc1Nc1nc(NC2CCCCC2)c2[nH]cnc2n1`, the Potency entry in experiment [5] was “inactive”. The same measure, in the same setting: the result for `Cc1cc(C(=O)Nc2cc(Oc3ccc4nc(NC(=O)C5CC5)cn4n3)ccc2C)n(C)n1` reads “inactive”; that for `CNCCN(C)Cc1cn[nH]c1-c1ccc(OC2CC(OCCC3CCOCC3)C2)cc1` (stereo not drawn), “inactive”; that for `CCN1C(=O)N2Cc3cc(OC)cc(OC)c3[C@@H](C)C=C2C12CCN(Cc1cc(C)cc(C)c1)CC2`, “inactive”. On the same count and under the same terms, in the case of `Cc1ncc(NC(=O)c2cccc(C(F)(F)F)c2)cc1-c1cnc(OC2CCOCC2)c(N2CCOCC2)c1` it was “inactive”; in that of `C=C1C(=O)OC2/C=C(/C)CC/C=C(/C)CCC12` (stereo not drawn), “inactive”.

Consider `CCc1ccc2nc(Nc3cc(Cc4ccccc4)nc(NC4CCC(O)CC4)n3)sc2c1` (stereo not drawn), for which the Potency result in experiment [5] was “inactive”. Same read-out and setting: in the case of `C=C1CCC2[C@](C)(CO)C(O)CC[C@]2(C)C1C/C=C1/C(=O)OCC1O` (stereo partly drawn) it was “inactive”; in that of `COc1cc(OC)cc(N(CCNC(C)C)c2ccc3ncc(-c4cnn(C)c4)nc3c2)c1`, “inactive”. For `C=Cc1cc(O)cc2nc(-c3ccc(O)c(F)c3)oc12`, the Potency result in experiment [5] was “inactive”. Further, the activity change, negative = inhibition in experiment [2] is -0.0201%.
